Assay [1] in a line: E. coli DRC41 culture turbidity changes, primary screen, E. coli filamentation inducer project, strain DRC41, OD650, 48 h (AID 1152).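 Note: E. coli MC1000 strain DRC41 lacking acrAB efflux pump and sulA.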 The conditions noted are these: E. coli DRC41 (acrAB sulA), higher = more signal, called active from +8 up or from −8 down.
Assay [2] is described as follows: small-molecule binders of probe aLefty1, primary screen, biochemical, small-molecule microarray, 635/667 nm fluorescence (AID 1153).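 Note: score merges spot fluorescence with signal-to-noise ratio from the scanned slide images.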 Particulars: higher = more signal.
Assay [3] is described as follows: PSAC antagonists in infected red cells, primary screen, cell-based, P. falciparum Indochina, OD700, 1 h (AID 1154). Particulars: P. falciparum Indochina infected RBC osmotic lysis, higher = more signal, called active from +8 up or from −8 down.
The nature of assay [4]: PSAC antagonists in infected red cells, primary screen, cell-based, P. falciparum Indochina, OD700, 2 h (AID 1155).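 Note: lysis reports solute entry through the parasite surface anion channel PSAC; channel blockers reduce lysis of infected cells.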 The conditions noted are these: P. falciparum Indochina infected erythrocytes, osmotic lysis OD700; higher = more signal, called active from +8 up or from −8 down.
The nature of assay [5]: osmotic lysis modulators in infected erythrocytes, primary screen, PSAC antagonist project, cell-based, P. falciparum Indochina, OD700, 3 h (AID 1156). Particulars: higher = more signal, called active from +8 up or from −8 down.
Assay [6] is described as follows: PSAC antagonists in infected red cells, primary screen, cell-based, P. falciparum Indochina, OD700, 18 h (AID 1157). The conditions noted are these: P. falciparum Indochina infected erythrocytes, osmotic lysis OD700, 18 h; higher = more signal, called active from +8 up or from −8 down.
Assay [7] in a line: modulators of S6 phosphorylation in cells, primary screen, cell-based, A549, cytoblot, luminescence, serum-stimulated (AID 1158).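 Note: serum-stimulated A549 lung adenocarcinoma cells; signal is phosphorylated S6 detected by cytoblot immunostaining with HRP secondary.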 Particulars: A549 phospho-S6 cytoblot, 5 h, higher = more signal.
The target of assay [8] is NADPH oxidase 2 (Homo sapiens) (UniProt P04839). As to the kind of experiment: NOX2-dependent H2O2 signal modulators, primary screen, NOX inhibitor project, cell-based, HEK293-NOX2, PMA-stimulated, Amplex Red fluorescence (AID 1159). Note: test concentration not given here. The conditions noted are these: 45 min, higher = more signal, called active from +8 up or from −8 down.
Assay [9] concerns the target NADPH oxidase 4 (Homo sapiens) (UniProt Q9NPH5). As to the kind of experiment: NOX4-dependent H2O2 signal modulators, primary screen, NOX inhibitor project, cell-based, HEK293-NOX4, tetracycline-induced, Amplex Red fluorescence (AID 1160). Particulars: 45 min, higher = more signal, called active from +8 up or from −8 down.
Assay [10] concerns the target NADPH oxidase 5 (Homo sapiens) (UniProt Q96PH1). As to the kind of experiment: NOX5-dependent H2O2 signal modulators, primary screen, NOX inhibitor project, cell-based, HEK293-NOX5, Amplex Red fluorescence (AID 1161). Particulars: HEK293-NOX5, ionomycin, 45 min, higher = more signal.
A short description of assay [11]: A549 cell viability effects, profiling panel, calcein-AM fluorescence, 48 h, basal (AID 1162). Note: test concentration not given here. The conditions noted are these: higher = more signal.
A short description of assay [12]: adipocyte viability effects, profiling panel, cell-based, 3T3-L1 adipocytes, calcein-AM fluorescence, 48 h, basal (AID 1163). Note: test concentration not given here. The conditions noted are these: 3T3-L1 adipocytes viability, higher = more signal.
A short description of assay [13]: HepG2 cell viability effects, profiling panel, calcein-AM fluorescence, 48 h, basal (AID 1164). Note: test concentration not given here. The conditions noted are these: higher = more signal.
Assay [14] is described as follows: MM1S cell viability effects, profiling panel, calcein-AM fluorescence, 48 h, basal (AID 1165).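 Note: viability of MM1S multiple myeloma cells under basal unstimulated conditions; test concentration not given here.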 Particulars: higher = more signal.
Assay [15] can be described thus: basal RPMI8226 viability, no added stimulus, profiling panel, cell-based, calcein-AM fluorescence, 48 h, PK04 Diversity Set (AID 1166).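 Note: cells grown under basal conditions without added stimulus; test concentration not given here.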 Particulars: RPMI8226 myeloma viability, higher = more signal.
The nature of assay [16]: basal HepG2 mitochondrial membrane potential changes, profiling panel, cell-based, JC-1 fluorescence, 24 h, 100 nL compound (AID 1167). Note: test concentration not given here. The conditions noted are these: higher = more signal.
A short description of assay [17]: basal 3T3-L1 adipocyte mitochondrial potential changes, profiling panel, cell-based, JC-1 fluorescence, 3T3-L1 adipocytes, 24 h, 100 nL compound (AID 1168). Note: test concentration not given here. The conditions noted are these: JC-1 mitochondrial fluorescence, higher = more signal, called active from +8 up or from −8 down.
The nature of assay [18]: basal RPMI8226 mitochondrial membrane potential changes, profiling panel, cell-based, JC-1 fluorescence, 24 h, 100 nL compound (AID 1169). Note: test concentration not given here. The conditions noted are these: RPMI8226 myeloma, JC-1 mitochondrial potential fluorescence, higher = more signal.
The nature of assay [19]: basal MM1S mitochondrial membrane potential changes, profiling panel, cell-based, JC-1 fluorescence, 24 h, 100 nL compound (AID 1170). Note: test concentration not given here. The conditions noted are these: higher = more signal.
Assay [20] is described as follows: A549 lung cancer cell viability effects, profiling panel, resazurin fluorescence, 24 h, PK04 Diversity Set (AID 1171). Note: test concentration not given here. The conditions noted are these: higher = more signal, called active from +8 up or from −8 down.

Drawing on PubChem BioAssay, this text covers z-score and composite z-score for 5 molecules.

Activity calls are given as the source filed them.

NADPH oxidase 5 (Homo sapiens), sequence (Q96PH1 whole entry, looked up): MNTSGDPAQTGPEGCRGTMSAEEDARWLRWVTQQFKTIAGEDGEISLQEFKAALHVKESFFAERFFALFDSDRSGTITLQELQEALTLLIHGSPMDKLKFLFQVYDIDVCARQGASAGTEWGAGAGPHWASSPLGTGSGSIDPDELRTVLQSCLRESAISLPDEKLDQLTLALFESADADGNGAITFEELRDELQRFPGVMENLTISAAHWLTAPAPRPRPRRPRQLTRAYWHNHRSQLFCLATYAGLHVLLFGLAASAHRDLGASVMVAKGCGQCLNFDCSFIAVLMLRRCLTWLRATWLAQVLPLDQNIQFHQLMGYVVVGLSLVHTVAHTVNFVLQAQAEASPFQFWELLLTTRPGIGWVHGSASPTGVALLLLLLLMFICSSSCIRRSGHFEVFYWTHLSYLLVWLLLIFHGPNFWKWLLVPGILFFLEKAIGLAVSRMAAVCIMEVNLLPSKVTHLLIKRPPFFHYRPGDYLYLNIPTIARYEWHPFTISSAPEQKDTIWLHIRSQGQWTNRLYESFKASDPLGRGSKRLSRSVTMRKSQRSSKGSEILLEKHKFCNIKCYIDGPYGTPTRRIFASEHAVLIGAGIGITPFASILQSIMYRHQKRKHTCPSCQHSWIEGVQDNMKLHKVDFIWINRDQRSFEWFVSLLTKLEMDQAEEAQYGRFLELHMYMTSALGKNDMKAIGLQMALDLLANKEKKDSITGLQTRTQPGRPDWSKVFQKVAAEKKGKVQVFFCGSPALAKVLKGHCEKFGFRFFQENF
NADPH oxidase 4 (Homo sapiens), sequence (Q9NPH5 whole entry, looked up): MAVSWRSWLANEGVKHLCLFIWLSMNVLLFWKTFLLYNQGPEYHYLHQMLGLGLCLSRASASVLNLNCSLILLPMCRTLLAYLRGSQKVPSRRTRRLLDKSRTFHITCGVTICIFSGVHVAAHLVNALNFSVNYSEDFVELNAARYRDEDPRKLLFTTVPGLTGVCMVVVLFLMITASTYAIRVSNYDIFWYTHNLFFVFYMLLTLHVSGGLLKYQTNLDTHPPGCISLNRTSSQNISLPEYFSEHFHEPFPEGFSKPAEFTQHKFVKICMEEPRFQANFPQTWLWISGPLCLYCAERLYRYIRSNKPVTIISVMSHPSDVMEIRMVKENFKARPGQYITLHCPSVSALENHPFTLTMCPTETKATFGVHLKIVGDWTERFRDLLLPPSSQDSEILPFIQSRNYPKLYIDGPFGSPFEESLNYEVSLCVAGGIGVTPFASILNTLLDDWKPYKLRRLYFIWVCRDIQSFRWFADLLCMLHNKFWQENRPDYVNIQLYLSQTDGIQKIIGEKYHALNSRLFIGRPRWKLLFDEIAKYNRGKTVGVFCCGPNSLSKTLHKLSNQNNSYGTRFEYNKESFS
NADPH oxidase 2 (Homo sapiens), sequence (P04839 whole entry, looked up): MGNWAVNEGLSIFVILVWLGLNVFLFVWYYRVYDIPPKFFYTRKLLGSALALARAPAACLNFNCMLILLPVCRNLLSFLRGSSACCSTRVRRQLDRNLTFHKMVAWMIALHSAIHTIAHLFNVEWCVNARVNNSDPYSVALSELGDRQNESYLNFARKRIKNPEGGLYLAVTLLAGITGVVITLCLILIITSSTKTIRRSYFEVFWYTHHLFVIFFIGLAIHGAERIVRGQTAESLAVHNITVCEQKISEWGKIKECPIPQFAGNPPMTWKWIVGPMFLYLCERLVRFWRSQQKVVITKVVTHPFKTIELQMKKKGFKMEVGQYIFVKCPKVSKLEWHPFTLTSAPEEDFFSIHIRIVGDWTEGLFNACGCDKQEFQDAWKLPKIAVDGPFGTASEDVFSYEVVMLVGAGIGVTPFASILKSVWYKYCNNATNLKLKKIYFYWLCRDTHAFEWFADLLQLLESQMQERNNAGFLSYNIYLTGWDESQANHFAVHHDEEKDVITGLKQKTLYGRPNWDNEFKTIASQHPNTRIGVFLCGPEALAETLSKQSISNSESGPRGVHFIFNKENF

On to `COc1ccc(C(=O)Nc2cccc(CN3C(=O)[C@]4(O[C@H](CCO)[C@@H]([Si](C)(C)c5ccc(OC)cc5)[C@@H]4C)c4ccccc43)c2)cc1`, for which the z-score is -0.172 (inactive) in assay [1]; 2.54 (inactive) in assay [3]; 1.45 (inactive) in [4]; 0.374 (inactive) in assay [5]; 1.85 (inactive) in [6]; -0.59 in assay [7]. Further, the z-score in assay [8] was -6.65 (inactive); in assay [9], -2.74 (inactive); in [10], -3.1; in assay [11], -4.13; in [12], -0.564; in assay [13] it was -4.73. For the same molecule, the z-score in assay [14] was -2.78; in [15] it was -4.35; in assay [16], -2.23; in assay [17], -1.37 (inactive); in assay [18], -0.73; in [19], -1.96. Also, in assay [20], the z-score was -6.33 (inactive). In assay [2], this molecule gave a composite z-score of 0.0698.
As to `COc1ccc(C#Cc2ccc3c(c2)[C@]2(C(=O)N3)[C@H](c3ccccc3OCCO)N3[C@H](c4ccccc4)[C@H](c4ccccc4)OC(=O)[C@H]3[C@@H]2C(=O)O)cc1`, the z-score in [1] is -0.181 (inactive); in assay [3], 0.123 (inactive); in assay [4], 0.267 (inactive); in assay [5], -5.14 (inactive); in [6], -0.867 (inactive); in assay [7] it was 0.25. The z-score in assay [8] is 0.441 (inactive); in assay [9] it was -1.36 (inactive); in assay [10], -0.669; in assay [11], 0.1; in assay [12], 0.143; in assay [13], -2.53. Moreover, the z-score is -3.32 in assay [14]; -4.18 in [15]; -3.62 in assay [16]; 2.54 (inactive) in [17]; -0.93 in assay [18]; -1.9 in assay [19]. Also, in assay [20], the z-score is 0.206 (inactive). For the same molecule, the composite z-score in assay [2] amounted to 1.27.
Regarding `C[C@@H]1ON(c2cccc(C(=O)OC(C)(C)C)c2)[C@H](c2ccc(Br)cc2)[C@H]1C(=O)N1C(=O)OC[C@H]1Cc1ccccc1`, the z-score in assay [1] is -0.46 (inactive); in assay [3], -0.351 (inactive); in [4], 0.488 (inactive); in assay [5], -0.611 (inactive); in assay [6], 0.011 (inactive); in assay [7], 0.217. For the same molecule, the z-score in assay [8] is -1.01 (inactive); in [9] it was -0.079 (inactive); in [10], -0.0305; in assay [11] it was 0.407; in assay [12] it was -0.941; in [13], -0.0479. Besides, the z-score was -0.357 in [14]; -0.205 in assay [15]; -0.344 in assay [16]; 0.375 (inactive) in assay [17]; 0.0362 in [18]; 1.88 in assay [19]. For the same molecule, the z-score in assay [20] is 0.319 (inactive). In assay [2], this molecule returned a composite z-score of 0.2.
In the case of `O=C1NC(=O)C2C1C=CC(C(O)c1ccccc1)N2Nc1ccc(Cl)cc1Cl` (stereo not given), the z-score was -1.87 (inactive) in assay [1]; 5.08 (inactive) in assay [3]; -0.32 (inactive) in assay [4]; -3.3 (inactive) in assay [5]; -1.8 (inactive) in assay [6]; 0.726 in [7]. For the same molecule, the z-score in [8] is -0.169 (inactive); in assay [9], -4.94 (inactive); in assay [10] it was -2.51; in assay [11] it was 0.0862; in assay [12], -0.0715; in assay [13], -1.48. In addition, the z-score in [14] is -3.55; in assay [15] it was -3.28; in [16] it was -3.07; in assay [17], -0.544 (inactive); in assay [18] it was -1.09; in [19], -1.59. For the same molecule, the z-score in assay [20] is -1.92 (inactive). In assay [2], the composite z-score came out at 0.93.
Turning to `C=CCC(OC(C)=O)[C@@H]1[C@@H](N(Cc2ccc(-c3cccc(C(F)(F)F)c3)o2)C(=O)Cc2ccc(F)cc2)c2cc(OCCCO)ccc2N1C(=O)Cc1ccc(OC)cc1` (stereo not given in full), the z-score was 0.29 (inactive) in assay [1]; 2.58 (inactive) in assay [3]; -0.307 (inactive) in assay [4]; -0.876 (inactive) in [5]; -0.668 (inactive) in assay [6]; 0.317 in [7]. Besides, the z-score in [8] was -2.17 (inactive); in [9], 0.269 (inactive); in assay [10], -0.0149; in [11], 1.31; in assay [12], 1.16; in assay [13] it was 0.892. Also, the z-score in [14] was -0.394; in assay [15], 0.274; in assay [16], 2.87; in assay [17] it was 0.649 (inactive); in assay [18], -0.386; in assay [19] it was -0.195. Moreover, the z-score in [20] is 0.555 (inactive). Further, in assay [2], the composite z-score is -0.191.
